31 compounds from PubChem BioAssay (NCATS) can be followed below.

Molecules are shown by their SMILES. Records with an inconclusive call do not appear. A number with no mark means an inactive call. Activity calls are given as the source filed them. The call rests on the fitted dose curve; in most records, active means well fitted curve in the direction sought with a large enough effect; inconclusive means small, poorly fitted or top-dose-only effect, or another doubt; inactive means no such curve, though single readings can be large; an effect the other way counts as inactive or inconclusive.

The nature of test [1]: BET inhibitor-based combinations targeting novel dependencies in MECOM-rearranged (r) AML: SET-2 cell line (AID 2202231). Further: nearly all actives have a fitted effect of over 35% in size.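 On viability: plate controls were DMSO treated cells for no effect and wells without cells for full effect.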 The following applies: SET-2 AML cells viability, CellTiter-Glo luminescence, 48 h; viability: active compounds read low, concentration not given here. The method in brief:
(§1)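 Here, 11-point titrations of each agent were applied to 500 seeded cells and incubated 48 hr; CellTiter-Glo signal, scaled against DMSO and empty wells, was integrated as AUC, then Z-scored within the individual line.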

Test [2] is described as follows: BET inhibitor-based combinations targeting novel dependencies in MECOM-rearranged (r) AML: HNT-34 cell line (AID 2202234). Further: nearly all actives have a fitted effect of over 35% in size. The method in brief:
(§2)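 Normalized to DMSO and empty-well controls, the luminescence data from CellTiter-Glo after 48 hr drug exposure were fitted across 11 concentrations. Reported metrics are area under the dose-response curve and its Z-transformed form.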

A short description of test [3]: BET inhibitor-based combinations targeting novel dependencies in MECOM-rearranged (r) AML: UCSD-AML1 cell line (AID 2202235). Further: nearly all actives have a fitted effect of over 40% in size. The method in brief:
as §2

Test [4] is described as follows: BET inhibitor-based combinations targeting novel dependencies in MECOM-rearranged (r) AML: AML-191 cell line (AID 2202236; further: nearly all actives have a fitted effect of over 35% in size). The method in brief: as §1
Test [5] can be described thus: BET inhibitor-based combinations targeting novel dependencies in MECOM-rearranged (r) AML: AML-194 cell line (AID 2202237; further: nearly all actives have a fitted effect of over 40% in size). An outline of the steps: as §1
Test [6] can be described thus: BET inhibitor-based combinations targeting novel dependencies in MECOM-rearranged (r) AML: MV-4-11 cell line (AID 2202233). Further: nearly all actives have a fitted effect of over 45% in size. The method in brief:
as §2

A short description of test [7]: BET inhibitor-based combinations targeting novel dependencies in MECOM-rearranged (r) AML: OCI-AML3 cell line (AID 2202232). Further: nearly all actives have a fitted effect of over 35% in size. The following applies: Potency: OCI-AML3 viability. An outline of the steps:
as §1
Potency means the concentration at half of the fitted maximal effect.

Turning to `C[C@]12CC[C@@H]3c4ccc(O)cc4CC[C@H]3[C@@H]1C[C@@H](O)[C@@H]2O`, in test [1], the viability was 109%. Moreover, the Potency result in test [2], in test [3], in test [4] and in test [5] was “inactive” in each case.

Turning to `c1ccc(CNCc2ccc(CN3CCCNCCNCCCNCC3)cc2)nc1`, in test [1], the viability was 110%. In addition, the Potency result in test [2], in test [3], in test [4] and in test [5] was “inactive” each time.

On to `CN(C)c1ccccc1CN1CCCN(Cc2ccccc2N(C)C)C1c1ccncc1`, for which the viability in test [1] is 99.7%. Moreover, the Potency result in test [2], in test [3], in test [4] and in test [5] was “inactive” each time.

Regarding `C=CC(=O)N[C@H]1CN(c2nc(Nc3cn(C)nc3OC)c3ncn(C)c3n2)C[C@@H]1F`, the viability in test [1] was 87.8%. Further, in test [2], the Potency result was “inactive”.

`CCOc1ccc(Cc2cc([C@@H]3O[C@H](CO)[C@@H](O)[C@H](O)[C@H]3O)ccc2Cl)cc1`: the viability in test [1] was 95%. The Potency result in test [2] and in test [5] was “inactive” throughout.

Regarding `O=C(O)CCCCN(CCc1ccccc1OCc1ccc(CCc2ccccc2)cc1)Cc1ccc(C(=O)O)cc1`, the viability in test [1] is 108%. Moreover, the Potency in test [2] is 2.09 µM (active). For the same compound, the Potency entry in test [4] and in test [5] was “inactive” throughout.

For the compound `C=CC(=O)Nc1cc(N2CCN(CC)CC2)ccc1Nc1cc(N(C)C(=O)Nc2c(Cl)c(OC)cc(OC)c2Cl)ncn1`, the viability in test [1] was 112%. For the same compound, the Potency in test [6] is 20.9 µM (active). For the same compound, the Potency result in test [4] and in test [5] was “inactive” each time.

As to `CC(=O)C1CCC2C3CCC4=CC(=O)CCC4(C)C3CCC12C` (configuration not stated), in test [1], the Potency was 18.6 µM (active). The Potency result in test [3] is “inactive”.

Take `Cc1nc(NC(=O)N2CCC[C@H]2C(N)=O)sc1-c1csc(C(C)(C)C)n1`: the viability in test [1] was 98.3%. Further, the Potency result in test [2] is “inactive”. The Potency in test [4] was 16.6 µM (active).

Consider `O=C(N[C@@H](c1ccccc1)[C@@H]1CCCCN1)c1cccc(C(F)(F)F)c1Cl`, for which the Potency in test [1] is 1.18 µM (active); in test [2] it was 18.6 µM (active).

Regarding `C=CC[C@@H]1/C=C(\C)C[C@H](C)C[C@H](OC)[C@H]2O[C@@](O)(C(=O)C(=O)N3CCCC[C@H]3C(=O)O[C@H](/C(C)=C/[C@@H]3CC[C@@H](O)[C@H](OC)C3)[C@H](C)[C@@H](O)CC1=O)[C@H](C)C[C@@H]2OC`, the viability in test [1] was 51.4%. For the same compound, the Potency in test [2] was 23.5 µM (active); in test [3], 26.3 µM (active); in test [4], 18.6 µM (active); in test [5], 20.9 µM (active).

Regarding `O=C(c1ccc(Nc2nc(C3CC3)cn3c(-c4cn[nH]c4)cnc23)c(F)c1)N1CCOCC1`, in test [1], the viability was 57.2%. Moreover, the Potency was 1.18 µM (active) in test [6] and 20.9 µM (active) in test [4].

For `COc1cc(OC)c(NC(=O)Nc2cc(C)on2)cc1Cl`, the viability in test [1] was 115%. Besides, the Potency entry in test [2], in test [3], in test [4] and in test [5] was “inactive” throughout.

For the compound `C=CC(=O)Nc1cc2c(Nc3ccc(F)c(Cl)c3)ncnc2cc1C#CC(C)(C)N1CCN(C)CC1`, the Potency in test [1] was 5.9 µM (active); in test [2] it was 3.72 µM (active); in test [3], 4.17 µM (active); in test [4], 4.68 µM (active); in test [5] it was 4.68 µM (active).

For `CO[C@H]1C(=O)[C@]2(C)[C@@H](OC)C[C@H]3OC[C@@]3(OC(C)=O)[C@H]2[C@H](OC(=O)c2ccccc2)[C@]2(O)C[C@H](OC(=O)[C@H](O)[C@@H](NC(=O)OC(C)(C)C)c3ccccc3)C(C)=C1C2(C)C`, the Potency was 0.0037 µM (active) in test [1], 0.0023 µM (active) in test [6], 0.0037 µM (active) in test [4] and 0.0042 µM (active) in test [5].

`O=C1OC(COc2ccccc2[N+](=O)[O-])CC1Cc1ccccc1` (configuration not stated): the viability in test [1] was 112%. Also, the Potency entry in test [2], in test [3], in test [4] and in test [5] was “inactive” each time.

For `C[C@@H](O[C@H]1OCCN(Cc2n[nH]c(=O)[nH]2)[C@@H]1c1ccc(F)cc1)c1cc(C(F)(F)F)cc(C(F)(F)F)c1`, the Potency was 20.9 µM (active) in test [1], 18.6 µM (active) in test [2] and 16.6 µM (active) in test [4].

With `O=C(Nc1nccs1)C(c1cc(F)ccc1O)N1Cc2ccccc2C1=O` (configuration not stated), the Potency in test [1] was 18.6 µM (active). Moreover, the Potency entry in test [3], in test [4] and in test [5] was “inactive” each time.

As to `CN(C)CCN(C)C(=O)c1ccc(NC(=O)Nc2ccc(-c3nc(N4CCOCC4)c4ccn(CC(F)(F)F)c4n3)cc2)cc1`, the Potency in test [7] is 0.934 µM (active).

`CCc1ccc2nc(Nc3cc(Cc4ccccc4)nc(NC4CCC(O)CC4)n3)sc2c1` (configuration not stated): the Potency in test [7] and in test [6] was 18.6 µM (active) in each case.

Consider `O=C(NCc1ccncc1)C12C[C@H]3C[C@@H](C1)CC(c1ccc(Cl)cc1)(C3)C2`, for which the Potency in test [7] was 20.9 µM (active).

Turning to `O=C(NO)c1cnc(NC2(c3cccc(F)c3)CCCCC2)nc1`, the figures for the Potency in test [1] and in test [4] were 9.34 µM (active) and 10.5 µM (active), respectively.

For the compound `OCCOc1ccc(/C(=C(/CCCl)c2ccccc2)c2ccccc2)cc1`, in test [1], the Potency was 16.6 µM (active). The Potency entry in test [3] and in test [5] was “inactive” each time.

Regarding `O=c1cc(-c2cccc3c2Sc2ccccc2S3)oc(N2CCOCC2)c1`, the Potency is 13.2 µM (active) in test [7] and 18.6 µM (active) in test [6].

Turning to `CCCCC[C@H](O)C=C[C@H]1[C@H](O)CC(=O)[C@H]1CC=CCCCC(=O)O`, in test [7], the Potency is 5.9 µM (active).

Regarding `CC1Oc2cc(cnc2N)-c2c(nn(C)c2C#N)CN(C)C(=O)c2ccc(F)cc21` (configuration not stated), in test [1], the viability was 105%. Also, in test [3], the Potency is 20.9 µM (active).

Turning to `O=C1NC(=O)[C@@H](c2cn3c4c(cccc24)CCC3)[C@@H]1c1c[nH]c2ccccc12`, the Potency was 1.32 µM (active) in test [1], 0.934 µM (active) in test [4] and 0.934 µM (active) in test [5].

For the compound `CN[C@@H](C)C(=O)N[C@H](C(=O)N1CCC[C@H]1C(=O)Nc1sc(-c2ncco2)nc1-c1ccccc1)C1CCCCC1`, in test [1], the viability is 112%. Also, the Potency in test [3] was 1.18 µM (active). Besides, the Potency entry in test [5] was “inactive”.

Take `CCOC(=O)[C@@]1(CCCCCCOc2ccc(Cl)cc2)CO1`: the viability in test [1] was 92%. For the same compound, the Potency entry in test [3] was “inactive”.

For `O=C1S/C(=C\c2ccc(OCc3cccc(B(O)O)c3)cc2)C(=O)N1Cc1ccc(F)cc1`, the viability in test [1] was 87.6%. The Potency entry in test [3] and in test [5] was “inactive” throughout. In addition, the Potency in test [4] was 18.6 µM (active).

As for `CN1CCN(CCCNc2ncc(Cl)c(-c3cc4c(C(=O)NC5CC5)cccc4s3)n2)CC1`, the viability in test [1] was 80.2%. The Potency result in test [3] was “inactive”.

The viability is a read-out of living cells in per cent, often relative to untreated cells.
